Test [1] deals with Cytochrome P450 1A2 (Homo sapiens) (UniProt P05177). The test can be described thus: p450-cyp1a2 (AID 410; calls by dose curve; note: potency is the fitted concentration of half-maximal effect). In a few lines: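 Luminescent readout of luciferin formed from Luciferin-ME by human CYP1A2; data normalized against complete inhibition by 57 uM furafylline. Enzyme 20nM, substrate 100uM at Km, 100mM KPO4 buffer, 60 min reaction at room temperature.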
Test [2] concerns the target Glucocorticoid receptor (Homo sapiens) (UniProt P04150). The test can be described thus: GR-GFP Redistribution (AID 450;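 active = compounds whose dose series gives a full or clear partial fitted curve of increased nuclear translocation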; note: potency is the fitted concentration of half-maximal effect). Conditions: U2OS GR-GFP nuclear translocation, laser cytometry, 2 h.
Test [3] deals with Mitogen-activated protein kinase 10 (Mus musculus) (UniProt Q61831). The test can be described thus: JNK3 AlphaScreen Assay (AID 530; active = well fitted curve in either direction with a large enough effect, not every such curve was filed as active;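 note: kinase came from lysate of stimulated human HepG2 cells; signal reports phosphorylation of biotinylated GST-cJun 1-79 at Ser73 with 10 µM ATP; series mostly up to about 57 µM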). In a few lines: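 Inhibitors reduce antibody binding to phosphorylated biotin-cJun, lowering AlphaScreen luminescence. Lysates from HepG2 cells pre-activated by IL-1beta plus TNF-alpha supplied JNK3; compounds were titrated.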
On the technique in general: Alpha assays give light when donor and acceptor beads are brought close together.

The target in test [4] is Cytochrome P450 3A4 (Homo sapiens) (UniProt P08684). Kind of test: qHTS Assay for Inhibitors and Substrates of Cytochrome P450 3A4 (AID 884). Note: potency is the fitted concentration of half-maximal effect; nearly all actives have a fitted effect of over 50% in size. In a few lines: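 20 nM human CYP3A4 with 25 uM Luciferin-PPXE (at KM) in 200 mM KPO4, preincubated 10 min with compound; NADPH regeneration started a 60 min RT reaction. Luciferin detected by luminescence, normalized to 57 uM ketoconazole as full inhibition.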
Sequence of Cytochrome P450 3A4 (Homo sapiens) (P08684 whole entry, looked up): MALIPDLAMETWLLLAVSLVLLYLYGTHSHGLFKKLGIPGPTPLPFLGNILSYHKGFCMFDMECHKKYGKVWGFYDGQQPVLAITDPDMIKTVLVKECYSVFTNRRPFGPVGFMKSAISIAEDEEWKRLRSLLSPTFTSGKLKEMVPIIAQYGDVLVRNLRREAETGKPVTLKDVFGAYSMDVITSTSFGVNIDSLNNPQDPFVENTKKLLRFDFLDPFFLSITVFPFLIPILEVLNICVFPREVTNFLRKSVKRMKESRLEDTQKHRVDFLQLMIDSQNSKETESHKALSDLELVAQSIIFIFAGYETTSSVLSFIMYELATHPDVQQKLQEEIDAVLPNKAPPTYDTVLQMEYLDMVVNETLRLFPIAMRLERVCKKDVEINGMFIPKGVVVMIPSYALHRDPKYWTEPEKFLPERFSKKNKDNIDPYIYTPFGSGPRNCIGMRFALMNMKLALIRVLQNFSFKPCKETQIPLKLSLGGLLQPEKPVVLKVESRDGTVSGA

Test [5] deals with Cytochrome P450 2D6 (Homo sapiens) (UniProt P10635). The test can be described thus: qHTS Assay for Inhibitors and Substrates of Cytochrome P450 2D6 (AID 891). Note: nearly all actives have a fitted effect of over 60% in size. Note: potency is the fitted concentration of half-maximal effect. In a few lines: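 Human CYP2D6 (5 nM) with 30 uM Luciferin-ME EGE (at Km) in 100 mM KPO4, compound preincubated 10 min, then NADPH regeneration system for 60 min at room temperature. Luciferin read by luminescence; normalized to 1.43 uM quinidine.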
Sequence of Cytochrome P450 2D6 (Homo sapiens) (P10635 whole entry, looked up): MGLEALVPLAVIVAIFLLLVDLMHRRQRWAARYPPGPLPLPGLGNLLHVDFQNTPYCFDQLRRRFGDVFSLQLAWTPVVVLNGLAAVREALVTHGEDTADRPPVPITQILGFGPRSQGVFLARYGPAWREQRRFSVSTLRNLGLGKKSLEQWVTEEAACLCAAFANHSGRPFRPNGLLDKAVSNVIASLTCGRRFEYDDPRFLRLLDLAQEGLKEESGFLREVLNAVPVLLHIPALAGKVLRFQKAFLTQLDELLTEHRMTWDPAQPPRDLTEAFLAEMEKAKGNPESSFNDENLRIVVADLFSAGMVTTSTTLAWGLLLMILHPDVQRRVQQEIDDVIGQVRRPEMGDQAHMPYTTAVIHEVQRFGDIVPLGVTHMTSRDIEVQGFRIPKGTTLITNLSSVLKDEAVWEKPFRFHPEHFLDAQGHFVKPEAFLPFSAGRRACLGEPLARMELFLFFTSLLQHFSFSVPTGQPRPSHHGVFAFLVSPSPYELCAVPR

Test [6] concerns the target Cytochrome P450 2C19 (Homo sapiens) (UniProt P33261). Kind of test: qHTS Assay for Inhibitors and Substrates of Cytochrome P450 2C19 (AID 899). Note: nearly all actives have a fitted effect of over 60% in size. Note: potency is the fitted concentration of half-maximal effect. In a few lines:
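In 50mM KPO4, the reaction held 5nM enzyme and KM-level (10uM) Luciferin-H EGE; it ran 60 min at 37C after NADPH regeneration and a 10 min compound preincubation. Luminescence values were scaled to 57uM ketoconazole as complete inhibition.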
Background: qHTS replaces the single test concentration by a dilution series.

The target in test [7] is DNA dC->dU-editing enzyme APOBEC-3G (Homo sapiens) (UniProt Q9HC16). Kind of test: qHTS for inhibitors of Vif-A3G interactions: Validation (AID 588379). In a few lines: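 HeLa cells stably expressing Vif and A3G-eYFP, 700 cells/well, incubated overnight at 37 deg C, then exposed to compound overnight at 37 deg C. Inhibition of Vif-mediated degradation read as increased yellow fluorescence (Ex 488/Em 500-530) by laser-scanning cytometry.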
Sequence of DNA dC->dU-editing enzyme APOBEC-3G (Homo sapiens) (Q9HC16 whole entry, looked up): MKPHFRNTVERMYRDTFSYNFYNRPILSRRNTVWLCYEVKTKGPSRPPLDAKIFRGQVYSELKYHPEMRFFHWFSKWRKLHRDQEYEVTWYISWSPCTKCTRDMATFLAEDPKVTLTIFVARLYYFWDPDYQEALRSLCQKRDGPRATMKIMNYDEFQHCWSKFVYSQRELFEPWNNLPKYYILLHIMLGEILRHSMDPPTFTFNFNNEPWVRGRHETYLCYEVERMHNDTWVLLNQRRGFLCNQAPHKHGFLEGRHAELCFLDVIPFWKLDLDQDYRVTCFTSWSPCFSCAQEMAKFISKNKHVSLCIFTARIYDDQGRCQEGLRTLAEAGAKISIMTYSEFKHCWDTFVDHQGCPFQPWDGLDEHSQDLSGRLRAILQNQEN

Test [8] concerns the target 3',5'-cyclic-AMP phosphodiesterase 4B (Homo sapiens) (UniProt Q07343). The test can be described thus: qHTS Assay for Inhibitors of PDE-IV (AID 607; active = well fitted activation curve with a large enough effect in the main read-out, with a control signal flat, not every such curve was filed as active). In a few lines:
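The readout is membrane depolarisation from a cAMP-sensing CNG channel, detected with a potential dye at ex 535/em 590. Cells were HEK293-derived (endogenous PDE-IV) at 1000 cells/well, titrated up to 22.9 uM final.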

In test [9] the target is Cytochrome P450 2C9 (Homo sapiens) (UniProt P11712). Kind of test: qHTS Assay for Inhibitors and Substrates of Cytochrome P450 2C9 (AID 883). Note: nearly all actives have a fitted effect of over 60% in size. Note: potency is the fitted concentration of half-maximal effect. In a few lines: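 CYP2C9 deoxyluciferin hydroxylation, 37C, 60 min with NADPH regeneration; 10nM enzyme, 100uM Luciferin-H (KM). Glo detection reagent stopped reaction; luminescence normalized to sulphaphenazole (57uM) full inhibition.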
Sequence of Cytochrome P450 2C9 (Homo sapiens) (P11712 whole entry, looked up): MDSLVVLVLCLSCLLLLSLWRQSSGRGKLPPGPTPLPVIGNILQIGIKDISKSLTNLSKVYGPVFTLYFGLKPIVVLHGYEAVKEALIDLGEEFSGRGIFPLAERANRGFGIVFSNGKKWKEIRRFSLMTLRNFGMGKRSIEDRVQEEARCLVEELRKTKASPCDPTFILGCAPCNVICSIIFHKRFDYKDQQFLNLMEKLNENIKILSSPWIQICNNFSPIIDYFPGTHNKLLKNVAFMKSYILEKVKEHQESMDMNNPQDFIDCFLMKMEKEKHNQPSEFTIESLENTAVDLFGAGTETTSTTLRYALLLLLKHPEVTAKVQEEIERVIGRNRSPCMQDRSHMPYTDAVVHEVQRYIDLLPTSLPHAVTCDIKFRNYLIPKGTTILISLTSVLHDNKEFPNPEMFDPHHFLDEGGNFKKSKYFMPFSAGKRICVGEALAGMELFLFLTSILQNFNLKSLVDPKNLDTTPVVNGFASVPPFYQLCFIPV

Test [10] concerns the target Glucocorticoid receptor (Homo sapiens) (UniProt P04150). The test can be described thus: GR-EFC Redistribution (AID 451; calls by dose curve; note: potency is the fitted concentration of half-maximal effect). Conditions: CHO-K1 GR-EFC translocation, beta-gal luminescence, 2 h. In a few lines:
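CHO-K1 cells stably expressing nuclear-localized β-gal enzyme acceptor and GR fused C-terminally to the enzyme donor fragment; ligand-driven nuclear translocation restores β-gal by complementation. Compounds titrated up to 46 uM final, 2 h at 37 °C; luminescence read.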

Test [11] deals with Cytochrome P450 3A4 (Homo sapiens) (UniProt P08684). The test can be described thus: qHTS Assay for Activators of Cytochrome P450 3A4 (AID 885). Note: nearly all actives have a fitted effect of over 65% in size. In a few lines: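 Steps: enzyme/substrate mix dispensed; compound added, 10 min RT; NADPH regeneration solution added, 60 min RT; luciferin detection buffer stops reaction; 20 min later luminescence measured.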

The structures appear in SMILES notation. Values joined by “and” are separate entries in the source; they are usually repeats but may differ in a detail not shown here. Equal entries are not always repeated. A number with no mark means an inactive call. Records with an inconclusive call do not appear. Active and inactive are the calls of the source. Unless noted, calls come from the whole dose curve; as a rule, active = well fitted curve in the direction sought with a large enough effect; inconclusive = small, poorly fitted or top-dose-only effect, or another doubt; inactive = no such curve, though single readings can be large; an effect the other way counts as inactive or inconclusive.

Sequence of Cytochrome P450 1A2 (Homo sapiens) (P05177 whole entry, looked up): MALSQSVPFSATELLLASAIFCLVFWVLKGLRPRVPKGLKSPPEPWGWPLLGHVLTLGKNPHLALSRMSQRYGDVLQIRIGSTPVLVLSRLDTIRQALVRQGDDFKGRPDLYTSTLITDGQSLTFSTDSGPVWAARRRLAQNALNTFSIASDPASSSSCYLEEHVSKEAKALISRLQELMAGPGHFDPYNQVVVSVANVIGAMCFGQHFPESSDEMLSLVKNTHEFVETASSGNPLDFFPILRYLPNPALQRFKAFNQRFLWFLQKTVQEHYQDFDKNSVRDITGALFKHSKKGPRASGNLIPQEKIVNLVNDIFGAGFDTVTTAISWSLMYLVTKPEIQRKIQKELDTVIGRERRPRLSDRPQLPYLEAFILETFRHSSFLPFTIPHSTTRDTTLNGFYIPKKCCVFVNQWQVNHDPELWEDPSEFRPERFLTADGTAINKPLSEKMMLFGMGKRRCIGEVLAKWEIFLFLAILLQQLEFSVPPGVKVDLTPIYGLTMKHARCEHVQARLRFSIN
Sequence of 3',5'-cyclic-AMP phosphodiesterase 4B (Homo sapiens) (Q07343 whole entry, looked up): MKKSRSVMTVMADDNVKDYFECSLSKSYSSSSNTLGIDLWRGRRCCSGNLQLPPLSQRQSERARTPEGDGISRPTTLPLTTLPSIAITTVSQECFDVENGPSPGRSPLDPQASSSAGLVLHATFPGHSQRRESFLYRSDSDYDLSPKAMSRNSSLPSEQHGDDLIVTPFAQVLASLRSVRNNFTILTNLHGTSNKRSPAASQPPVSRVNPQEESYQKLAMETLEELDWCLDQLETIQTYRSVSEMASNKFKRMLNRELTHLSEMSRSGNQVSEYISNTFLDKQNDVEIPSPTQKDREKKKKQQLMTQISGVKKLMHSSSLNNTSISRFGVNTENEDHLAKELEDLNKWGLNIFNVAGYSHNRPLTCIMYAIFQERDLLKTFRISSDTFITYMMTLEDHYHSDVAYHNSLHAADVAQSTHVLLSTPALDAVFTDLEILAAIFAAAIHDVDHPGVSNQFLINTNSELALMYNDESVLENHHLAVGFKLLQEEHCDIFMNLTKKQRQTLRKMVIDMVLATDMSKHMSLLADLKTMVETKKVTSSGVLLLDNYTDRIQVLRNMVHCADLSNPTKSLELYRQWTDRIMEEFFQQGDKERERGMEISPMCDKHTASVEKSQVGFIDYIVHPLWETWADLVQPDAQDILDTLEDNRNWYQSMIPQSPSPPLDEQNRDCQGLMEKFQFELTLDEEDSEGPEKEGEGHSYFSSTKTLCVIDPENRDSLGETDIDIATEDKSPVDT
Sequence of Cytochrome P450 2C19 (Homo sapiens) (P33261 whole entry, looked up): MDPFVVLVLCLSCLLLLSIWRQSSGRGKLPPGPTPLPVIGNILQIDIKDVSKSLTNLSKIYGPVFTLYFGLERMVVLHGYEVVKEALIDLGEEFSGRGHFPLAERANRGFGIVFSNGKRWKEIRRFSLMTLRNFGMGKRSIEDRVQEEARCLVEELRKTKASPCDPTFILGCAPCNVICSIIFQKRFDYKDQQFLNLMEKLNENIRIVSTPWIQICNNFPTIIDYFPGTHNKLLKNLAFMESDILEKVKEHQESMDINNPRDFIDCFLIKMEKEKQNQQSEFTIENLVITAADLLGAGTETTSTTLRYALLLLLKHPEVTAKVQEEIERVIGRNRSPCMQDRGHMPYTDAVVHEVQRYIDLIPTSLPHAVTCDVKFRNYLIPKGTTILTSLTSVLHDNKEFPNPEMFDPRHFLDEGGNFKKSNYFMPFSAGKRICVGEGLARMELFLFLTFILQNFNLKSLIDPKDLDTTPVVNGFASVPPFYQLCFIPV
Sequence of Glucocorticoid receptor (Homo sapiens) (P04150 whole entry, looked up, the tested form may be a part): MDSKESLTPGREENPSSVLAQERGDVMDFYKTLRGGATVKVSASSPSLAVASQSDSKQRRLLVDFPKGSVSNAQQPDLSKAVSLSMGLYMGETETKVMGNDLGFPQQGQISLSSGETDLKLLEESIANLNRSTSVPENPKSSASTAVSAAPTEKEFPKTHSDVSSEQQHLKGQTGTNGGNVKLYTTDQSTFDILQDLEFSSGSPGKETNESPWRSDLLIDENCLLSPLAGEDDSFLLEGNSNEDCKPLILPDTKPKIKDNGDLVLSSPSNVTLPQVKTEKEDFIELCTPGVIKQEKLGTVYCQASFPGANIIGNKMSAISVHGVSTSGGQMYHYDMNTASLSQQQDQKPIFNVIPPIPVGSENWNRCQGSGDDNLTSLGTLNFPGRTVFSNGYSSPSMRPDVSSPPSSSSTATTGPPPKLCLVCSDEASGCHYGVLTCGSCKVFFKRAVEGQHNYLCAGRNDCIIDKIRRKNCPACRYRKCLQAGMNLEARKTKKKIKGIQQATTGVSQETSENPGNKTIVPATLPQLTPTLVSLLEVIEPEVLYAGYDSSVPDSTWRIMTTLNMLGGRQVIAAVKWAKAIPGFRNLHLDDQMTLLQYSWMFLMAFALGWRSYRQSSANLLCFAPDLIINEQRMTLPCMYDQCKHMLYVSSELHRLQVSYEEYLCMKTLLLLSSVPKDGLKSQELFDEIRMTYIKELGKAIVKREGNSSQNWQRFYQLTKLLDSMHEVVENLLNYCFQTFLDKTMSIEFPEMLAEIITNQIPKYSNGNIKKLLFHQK

As for `C[C@@H](Cc1cccc(C(F)(F)F)c1)NCCCc1ccccc1`, the Potency in test [1] is 3.98 µM (active); in test [2], greater than 46 µM; in test [4] it was 5.01 µM (active); in test [5], 0.0126 µM (active); in test [6], 1.26 µM (active). The compound was called inactive in test [3] and in [7].
For the compound `CN1CCc2cc3c(cc2[C@@H]1[C@H]1OC(=O)c2c1ccc1c2OCO1)OCO3`, the Potency is 15.8 µM (active) and 12.6 µM (active) in [1]; greater than 46 µM in test [2]; 3.98 µM (active) in [9]; 15.8 µM (active) in test [5]; 100 nM (active) and 15.8 nM (active) in test [6]. Moreover, the compound was called inactive in test [3] and in [8].
For the compound `CN[C@H]1[C@H]2[C@H]3CCN2C[C@@H]1O3`, the Potency entry in [1], in test [9], in test [5] and in test [6] was “inactive” throughout. Besides, the Potency in test [10] is greater than 46 µM. The compound was classed as inactive in test [3].
Take `CC[C@@]12CCCN3CC[C@@]4(c5ccc(OC)c(O)c5N(C(C)=O)[C@H]4CC1)[C@H]32`: the Potency entry in test [1] and in test [9] was “inactive” each time. Moreover, the values for the Potency in test [2] and in test [6] were greater than 46 µM and 0.794 µM (active), respectively. For the same compound, the compound was classed as inactive in [3] and in test [8].
`CCCc1cc2c(n1CCO)C(C)C1CN(C(=O)c3ccccc3)C(C)(C(=O)OC)C21` (stereo not given): the Potency result in test [1] and in [11] was “inactive” each time. Besides, the compound was called inactive in [3] and in [8].

The record behind these values is PubChem BioAssay (NCATS).
